Measurements: ChEMBL document CHEMBL3988442, “University of Dundee, Small-Polar-MMV Screening Library” (2021)

How the values were obtained:
[1] = target: T1, Aspartate--tRNA(Asp/Asn) ligase (Mycobacterium tuberculosis (strain ATCC 25618 / H37Rv)) (UniProt P9WFW3); assay: Assay for Asp RNA synthetase-1 from Mycobacterium tuberculosis; assay type: functional; set-up: scale not given: direction of the effect not stated beside the values; conditions: 30 µM; note: in the data most compounds retested in dose-response had high values
T1 sequence (whole entry): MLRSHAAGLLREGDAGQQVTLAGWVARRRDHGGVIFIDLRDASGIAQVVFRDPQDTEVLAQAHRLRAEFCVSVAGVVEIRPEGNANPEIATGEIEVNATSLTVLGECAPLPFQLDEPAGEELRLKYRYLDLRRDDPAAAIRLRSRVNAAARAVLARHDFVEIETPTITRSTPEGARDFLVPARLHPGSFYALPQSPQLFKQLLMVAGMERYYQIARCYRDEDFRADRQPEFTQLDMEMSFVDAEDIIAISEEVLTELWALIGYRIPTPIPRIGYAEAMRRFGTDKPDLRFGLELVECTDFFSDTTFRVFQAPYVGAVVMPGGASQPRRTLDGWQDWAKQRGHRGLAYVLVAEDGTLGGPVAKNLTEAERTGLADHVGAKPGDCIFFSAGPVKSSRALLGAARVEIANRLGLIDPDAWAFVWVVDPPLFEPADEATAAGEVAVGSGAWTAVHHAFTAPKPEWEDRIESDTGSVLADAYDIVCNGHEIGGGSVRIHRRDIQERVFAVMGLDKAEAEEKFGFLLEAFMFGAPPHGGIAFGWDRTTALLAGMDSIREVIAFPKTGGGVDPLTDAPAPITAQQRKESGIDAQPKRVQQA

[2] = target: Shiga toxin 2 (Escherichia coli O157:H7) (UniProt P09385+P09386); assay: E. coli 0.157:H7 Shiga Toxin SOP - stx2 screening assay; assay type: functional; set-up: scale not given: direction of the effect not stated beside the values; conditions: 30 µM

Compound | Percent Effect [1] [%] | Percent Effect [2] [%]
N#Cc1cccc(N2CC3(CCN(C(=O)c4cccnc4)C3)CC2=O)c1 (configuration not stated) | 2.09 | -13.7
COCc1nn(C(C)C)c2c1CCN(Cc1ccc(C)s1)C2 | -3.6 | -26.4
CCc1nc(C2CCCN2C(=O)CCCn2cccn2)no1 (configuration not stated) | -0.232 | -5.5
Cc1cnn(CC2CN(Cc3nnc(C4CC4)o3)CCO2)c1 (configuration not stated) | -2.56 | 24.8
CC(=O)N1[C@@H](C(=O)NCC2CC2)C[C@@H]2CN(Cc3ccco3)C[C@@H]21 | 0.523 | -11.8
COc1ccc2c(c1)OCC(CNC(=O)c1ccncc1)C2 (configuration not stated) | -2.83 | 17.7
CS(=O)(=O)NCc1cc2n(n1)CCCN(Cc1nc3ccccc3[nH]1)C2 | -3.96 | 22.6
Cc1cnn(C2CN(CC(=O)NCCc3ccccc3)C2)c1 | -1.74 | 32.1
O=C([C@@H]1CC[C@@H]2[C@@H](CCN2Cc2ccoc2)O1)N1CCCC1 | 0.466 | 1.2
COc1ccc(C2(CNC(C)c3nnc(C)o3)CCCCC2)cc1 (configuration not stated) | 2.67 | -2.63
c1cnc(-c2cnc(N3CCSCC3)nc2C2CCCO2)cn1 (configuration not stated) | 6.48 | 13.6
CCc1nc(CN2CCN(C(=O)c3cnccn3)CC2)cs1 | -2.04 | -21.2
CNC(=O)C1Cn2ccnc2C2(CCN(Cc3cccc(C)n3)CC2)O1 (configuration not stated) | 1.82 | 0.0939
CCN(CC)Cc1cn2c(n1)CN(C(=O)c1cnccn1)CC2 | 0.29 | 5.28
Cc1cc(C)cc(C2(C(=O)NC(C)Cn3ccnc3)CC2)c1 (configuration not stated) | -2.37 | -14.1
O=C(c1ccncc1F)N1CCN(CC2CC2)c2ncccc2C1 | 2.79 | -37.6
Cn1cnnc1C1CCCN(C(=O)c2ccccc2Cl)C1 (configuration not stated) | 1.15 | 22.4
CCOCCn1nc(C)cc1C(=O)N1CCN(C(C)C)C(CC)C1 (configuration not stated) | -1.08 | 10.1
CCOc1ncccc1C(=O)N1CCCCC1c1nccs1 (configuration not stated) | -1.77 | 2.91
Cc1ccc(C(O)CNCc2c(C(C)C)nn(C)c2N(C)C)cc1 (configuration not stated) | -5.77 | 10.4
O=C(NCCc1ccccc1)C1CCC(Cn2cnnn2)CC1 (configuration not stated) | -4.3 | -20.1
CS(=O)(=O)c1ccc(CNC(=O)N2CCC(C(N)=O)C2)cc1 (configuration not stated) | -1.49 | -11.7
CCC(=O)N1CCN(Cc2cc(-c3ccncc3)nn2C)CC1 | -0.849 | -10.7
O=S(=O)(c1ccccc1)N1CCN(CCn2ccnc2)CC1 | -3.1 | 2.08
CNc1cc2c(nn1)CCN(C(=O)C1CCCc3ccccc31)C2 (configuration not stated) | 0.0571 | 4.77
Cc1nc(CN2CCN(CC(=O)Nc3c(C)cccc3C)CC2)no1 | -3.29 | -6.23

Compound | Percent Effect [1] [%] | Percent Effect [2] [%]
Cc1ccc(C(=O)Nc2cc(C(C)C)n[nH]2)cn1 | 2.73 | 1.39
Cc1cc(C)n(CCC(=O)N2CCC(c3nc(C(C)C)no3)CC2)n1 | 2.47 | -18.2
CCOc1ccc(-n2nnc(C(=O)O)c2-c2ccccn2)cc1 | 12 | -8.4
Cc1noc(C)c1C(=O)N1C[C@H]2CCC[C@@]2(COc2ccccn2)C1 | 4.65 | 2.11
CN(CCCc1ccccc1)Cc1nc2c(cnn2C)c(=O)[nH]1 | 1.38 | 28.4
Cc1nc(CN2CCC(N(C)Cc3noc(C4CC4)n3)C2)oc1C (configuration not stated) | 1.48 | -11
O=C(c1ccccc1-n1cccn1)N1CCCN(c2cccnn2)CC1 | 0.98 | 33
COCCN1CCC(N(Cc2noc(C3CC3)n2)C(C)=O)C1 (configuration not stated) | -1.46 | 29.5
CCc1nc(C)c(C(=O)NCCN2CCC(C)CC2)s1 | -0.879 | -68.3
CCN1CCN(Cc2ccnc(-c3cccnc3)n2)CC1 | -0.64 | -13.1
Cc1ncsc1C(=O)N(C)Cc1ccncc1 | -4.5 | 27.3
C[C@@H]1CN(C2(C(=O)N3CCCCCC3)Cc3ccccc3C2)C[C@H](C)O1 | -2.09 | 3.06
N#Cc1ccnc(N2CCN(CC(O)c3cccc(F)c3)CC2)c1 (configuration not stated) | 1.79 | 5.66
CN1C[C@H]2CCN(C(=O)NC3CCCC3)CC[C@H]2S1(=O)=O | 2.12 | -19.5
Cc1[nH]nc(CCC(=O)N2CCCC(OCc3cccnc3)C2)c1C (configuration not stated) | -6.25 | 20
CCc1nnc(CN(C)c2nc(C(C)C)nc3c2cnn3C)o1 | 5.74 | -7.55
CN(Cc1ccco1)[C@@H]1CN(C(=O)c2ccnnc2)C[C@@H]2CCCO[C@@H]21 | -5.22 | -5.91
CC(O)CC(C)(C)CNC(=O)NCc1cccc(-n2ccnc2)c1 (configuration not stated) | 1.43 | -7.32
Cc1noc(C(C)N2CCN(CCCN3CCCC3=O)CC2)n1 (configuration not stated) | 0.409 | 4.39
COc1cc(C(=O)N(Cc2cnn(C)c2)C(C)C)ccc1OCC(N)=O | 0.225 | 33
CCc1nc(C2CCCN(C(=O)c3cn(C)nc3C)C2)no1 (configuration not stated) | -7.17 | -20.7
CCc1noc(C2CCCCN2C(=O)c2nnc3ccccc3n2)n1 (configuration not stated) | 1.83 | -8.75
CCS(=O)(=O)N1CCc2ccc(NC(=O)Nc3cccc(SC)c3)cc21 | -4.68 | -22
CCCNC(=O)COc1ccc(C)cn1 | -4.7 | -36.7
Cc1ccc([C@]2(O)CC[C@H]3CN(Cc4cc(C)c(O)c(C)c4)C[C@H]32)nc1 | 3.29 | -2.26
O=C(NS(=O)(=O)c1ccc2c(c1)OCCO2)c1ccc(Br)cc1F | 1.56 | 8.44

Compound | Percent Effect [1] [%] | Percent Effect [2] [%]
COCCCNC(=O)CN(C)C(=O)c1cc(C)ccc1O | 0.583 | 14.3
Cc1ccsc1C(=O)N1CC(C(=O)NCC2CC2)C2(CCOCC2)C1 (configuration not stated) | 8.9 | -7.68
Cc1cnn(CCNCC(=O)NCC2(c3ccccc3)CCC2)c1 | 4.12 | 22.9
CC(C)CC(=O)N1CCCn2cnc(CN3CCCC3=O)c2C1 | -3.68 | -15.8
COCCN1CCc2cc(C(=O)NCC3CC3)c(NC(C)C)nc2CC1 | 7.66 | 6.55
CC(=O)N1C[C@@H](c2ccsc2)[C@@H]2CN(Cc3cccc(Cl)c3)CC[C@@H]21 | -0.368 | -9.53
CNC(=O)c1cc2c(nc1N(C)C)CCN(S(=O)(=O)C1CC1)CC2 | 0.364 | -4.82
O=C(CN1CCCC(Cn2cncn2)C1)NCc1ccco1 (configuration not stated) | -4.69 | 14.2
Cn1cccc1C(=O)N1CCc2ncnc(C3CC3)c2CC1 | 0.574 | -1.81
CNC(=O)CS(=O)(=O)Cc1cc(Cl)c2c(c1)OCCCO2 | 0.857 | 0.921
Cn1nc(CNC(=O)NCc2ccc(Cl)cc2)c2c1CCOC2 | 1.91 | -9.65
CCOc1cc(/C=C/c2ncc(C(=O)O)s2)cc(Cl)c1OC | -1.24 | -0.531
CC(C)COCC1CN(Cc2ccc3c(c2)OCO3)Cc2ncn(C)c21 (configuration not stated) | 2.63 | -19.1
Cc1nccc(C2CN(Cc3cc[nH]n3)CCO2)n1 (configuration not stated) | -1.53 | 2.02
CNc1cc(N2CCCC2CNCc2cnc(C)cn2)ncn1 (configuration not stated) | -0.989 | -46
O=C(Cc1ccc2c(c1)OCCO2)NC1CCN(CC(F)F)CC1 | -1.24 | 11
COc1ccc(C(C(=O)O)N2CCCN(C3CCCC3)CC2)cc1OC (configuration not stated) | 0.804 | -25.6
Fc1cccc(N2CCCC3(C2)CN(c2ncccn2)CCO3)c1 (configuration not stated) | 2.81 | -2.38
CN1CCC(c2nnc(CN3CCC(O)CC3)n2C)CC1 | 10.8 | -2.24
Cc1nc(-c2ccsc2)ccc1C(=O)NCCC1CCCO1 (configuration not stated) | 0.767 | -18.3
O=C1CC(c2cccc(O)c2)c2c(c(C(=O)O)cn2-c2ccccc2)N1 (configuration not stated) | 22.9 | -12.9
CN(CCCc1cnn(C)c1)C(=O)C1COc2ccccc2C1 (configuration not stated) | 11.4 | -16.4
Cn1cc(NC(=O)N2CCC(CN3CCCC3)CC2)ccc1=O | -3.79 | -22.6
CCOc1ncccc1NC(=O)N1CCCCCC1 | 7.43 | -2.38
Cc1cc(C(=O)N2CCc3nnc(N(C)C)cc3C2)c(C)n1C1CC1 | 0.451 | -0.445
CCS(=O)(=O)CCN1CCCC1c1noc(C2CC2)n1 (configuration not stated) | -2.94 | -0.711

Compound | Percent Effect [1] [%] | Percent Effect [2] [%]
O=C(NC1CCS(=O)(=O)C1)c1sccc1-c1ccc(F)cc1 (configuration not stated) | -5.43 | 3.12
Cc1cccc(CN2CCC3(CCN(Cc4ccccn4)C3)C2=O)c1 (configuration not stated) | 0.956 | -19.6
NC(=O)COc1cccc(C(=O)N2CCCC(n3ccnc3)C2)c1 (configuration not stated) | 0.962 | -19.9
Cc1[nH]ccc1C(=O)Nc1cccc(CN2CCC(O)CC2)c1 | 0.958 | -28.9
CCc1nc2n(n1)CC(NCc1nc(C)ccc1O)CC2 (configuration not stated) | -1.83 | 11.7
COCC(=O)N1Cc2cnc(Cc3ccc(OC)cc3)nc2C1 | 2.73 | -8.2
CCN(Cc1ccc2c(c1)OCCO2)C(=O)NC(C)Cn1ccnc1 (configuration not stated) | 5.58 | -4.95
O=C(NCC1CC1)c1nc(COc2ccc3c(c2)OCO3)no1 | -5.11 | -58.6
Cc1ccc2c(ccn2CCC(=O)O)c1 | 0.776 | -8.69
O=S(=O)(Nc1cnn(C2CCOCC2)c1)c1c(F)cccc1F | 2.52 | 1.54
CCOC(=O)c1sc(NC(=O)CN(C)S(C)(=O)=O)c(C#N)c1C | -4.94 | 2.91
Cc1ccc(F)cc1S(=O)(=O)N(C)CC(N)=O | 2.69 | -5.32
Cc1ccc(-c2nc(CN3CCOC(c4ccccc4)C3)cs2)o1 (configuration not stated) | -0.792 | 13
O=C(c1ccc[nH]1)N1C[C@H]2CC[C@@H]1CN(c1ncccn1)C2 | -4.31 | -5.71
CCc1nc(C2CCCN2CC(=O)Nc2sc(C)c(C)c2C)no1 (configuration not stated) | 0.212 | 8.78
CC(=O)N(Cc1ncc(C)o1)C1CCN(Cc2cccc(C#N)c2)C1 (configuration not stated) | 0.127 | 9.86
CCc1nc(CN2CCN(C(=O)C3CCCCC3)CC2)cs1 | -0.656 | 1.6
O=C1N(c2ccc(Br)cc2)Cc2nc(=O)[nH]n21 | -4.79 | -34.3
Cc1cc(C)n(CC2CCCN2C(=O)c2ccc3c(c2)nnn3C)n1 (configuration not stated) | 5.23 | -34.8
CCC(=O)N1CCC2(CC1)COc1ccccc1S(=O)(=O)N(C)C2 | -1.57 | 6.18
CN(C)C(=O)CS(=O)(=O)Cc1cc(Cl)c2c(c1)OCCCO2 | 4.36 | 29.6
CC(OCC(F)(F)F)C(=O)N1CCN(S(C)(=O)=O)CC1 (configuration not stated) | -0.604 | -10.8
O=C(c1cc[nH]n1)N1CCC(Nc2cccnn2)CC1 | -8.36 | -20.2
